Assay outcomes as filed in PubChem.
VP16 counter: inhibits Gal4-VP16 luciferase reporter, ROR gamma counter-screen. Drosophila S2 Gal4-VP16 UAS-luciferase, luminescence, 20 h. Potency, µM (top dose mostly 53.6 µM), most hits filed as inhibitors. actives 3.5% (n = 310,000);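 note: Gal4-VP16 expression switched on by copper sulfate through the metallothionein promoter; nearly all actives have a fitted effect of over 50% in size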
GLP1R ag: agonists of human GLP-1 receptor | Potency, µM (series often up to 45.6 µM), hits mostly activators | HEK293 GLP-1R CRE-luciferase, luminescence, 4-6 h; cells express a hypersensitive GLP-1R form | actives 0.007% (n = 380,000)
GLP-1R inv ag: inverse agonists of human GLP-1 receptor | actives 1.6% (n = 410,000) | P43220 | HEK293 GLP-1R CRE-luciferase, luminescence, 24 h; GLP-1R form is constitutively active | Potency, µM (titrated, usually from 38.3 µM), most hits filed as inhibitors; note: nearly all actives have a fitted effect of over 55% in size
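Readout was luciferase luminescence, measured 12 min after detection reagent at room temperature. Beforehand, GLP-1R reporter HEK293 cells had sat 12 h, then received compounds for 24 hr at 37 deg C.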
RORgamma inh: inhibitors of mouse ROR gamma transcriptional activity; actives 5.4% (n = 310,000); AID 2551; P51450; Potency, µM (highest dose often 53.6 µM), usual class: inhibitors; Drosophila S2 Gal4-RORgamma UAS-luciferase reporter, 20 h; note: nearly all actives have a fitted effect of over 60% in size
Target sequence (P51450 whole entry, looked up, the tested form may be a part): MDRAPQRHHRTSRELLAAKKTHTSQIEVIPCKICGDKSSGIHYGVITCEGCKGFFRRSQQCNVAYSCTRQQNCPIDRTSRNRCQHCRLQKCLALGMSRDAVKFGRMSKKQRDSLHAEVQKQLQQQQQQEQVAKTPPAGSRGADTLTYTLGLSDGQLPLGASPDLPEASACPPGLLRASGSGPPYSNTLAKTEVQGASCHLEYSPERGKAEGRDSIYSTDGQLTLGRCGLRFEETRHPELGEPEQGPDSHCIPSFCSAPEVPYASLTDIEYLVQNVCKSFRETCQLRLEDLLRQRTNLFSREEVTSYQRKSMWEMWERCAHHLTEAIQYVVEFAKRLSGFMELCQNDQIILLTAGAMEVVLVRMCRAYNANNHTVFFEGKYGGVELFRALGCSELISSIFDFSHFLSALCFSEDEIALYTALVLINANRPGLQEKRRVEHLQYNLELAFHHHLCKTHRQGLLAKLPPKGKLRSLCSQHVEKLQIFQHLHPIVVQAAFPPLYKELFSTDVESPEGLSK
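Schneider cells (Drosophila), stable Gal4 DBD–ROR gamma + UAS-luc; 1 hr cmpd preincubation; Cu2+ induction 700 uM final; 20 hr ambient; luminescence.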
GLP1R cytotox: cytotoxicity in counter-screen for GLP-1R inverse agonists. HEK293 cAMP-luciferase reporter cells, luminescence, 24 h. actives 0.13% (n = 410,000). AID 624418. Potency, µM (doses to about 38.3 µM), most hits filed as inhibitors;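 note: loss of luciferase light is scored as toxicity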
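Quantitative HTS format, 1536 wells, 200 cells/uL seeded. Compounds: 23 nL, 24 h, 37 °C. Detection: luciferase reagent, luminescence at 12 min RT; decreased signal taken as cytotoxic.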
Numbers stand for hits; [ ] = dose if it differs, or a comment. Sampled rows, rich in hits. Any-hit rate of the full collection: about 5.9%. Calls come from the whole dose curve; as a rule, active = well fitted curve in the direction sought with a large enough effect; inconclusive = small, poorly fitted or top-dose-only effect, or another doubt; inactive = no such curve, though single readings can be large; an effect the other way counts as inactive or inconclusive.

What do the screens show for `C[C@@H]1C(=O)O[C@@H]1[C@@H](C)CO[Si](c1ccccc1)(c1ccccc1)C(C)(C)C`?
VP16 counter: inactive; RORgamma inh: inactive

How did O=C(NCc1ccc2c(c1)OCO2)c1ccc2c(c1)OCO2 do in these assays?
VP16 counter: inactive; GLP1R ag: inactive; GLP-1R inv ag: inactive; RORgamma inh: inactive; GLP1R cytotox: inactive

How did CNC(=S)NNC(=O)CCn1nc(C)c(Br)c1C do in these assays?
VP16 counter: 4µM; GLP1R ag: inactive; GLP-1R inv ag: inactive; RORgamma inh: 0.63µM; GLP1R cytotox: inactive

How did Clc1cccc(-n2ncc3c(NCCC4=CCCCC4)ncnc32)c1 do in these assays?
GLP-1R inv ag: inactive; GLP1R cytotox: inactive

What do the screens show for `O=C(NC(=S)Nc1nc(-c2ccccc2)cs1)c1cccs1`?
VP16 counter: inactive; GLP1R ag: inactive; GLP-1R inv ag: inactive; RORgamma inh: inactive; GLP1R cytotox: inactive[1.53 µM]

Results for CCCCCC(C)n1[nH]c(=O)cc1N (stereo not given) ?
VP16 counter: inactive; GLP1R ag: inactive; GLP-1R inv ag: inactive; RORgamma inh: inactive; GLP1R cytotox: inactive

Results for Cc1nn2c(=O)cc(CSc3nc4ccccc4[nH]3)nc2s1 ?
VP16 counter: inactive; GLP1R ag: inactive; GLP-1R inv ag: inactive; RORgamma inh: 4µM; GLP1R cytotox: inactive

Results for O=C(NNC(=O)c1cccnc1SCc1cccc([N+](=O)[O-])c1)c1ccccn1 ?
VP16 counter: 5µM; GLP1R ag: inactive; GLP-1R inv ag: inconclusive; RORgamma inh: 3.5µM; GLP1R cytotox: inactive[1.53 µM]

Results for Cc1ccccc1NNC(N)=S ?
VP16 counter: inconclusive; GLP1R ag: inactive; GLP-1R inv ag: inactive; RORgamma inh: inconclusive; GLP1R cytotox: inactive

Results for O=C(N/N=C\c1ccccn1)c1ccccc1O ?
VP16 counter: 4.5µM; GLP1R ag: inactive; GLP-1R inv ag: inconclusive; RORgamma inh: 2µM; GLP1R cytotox: inconclusive

Results for COc1ccccc1-n1cc(-c2ccc(Br)cc2)[nH]c1=S ?
VP16 counter: 10µM; GLP1R ag: inactive; GLP-1R inv ag: inconclusive; RORgamma inh: 4.47µM; GLP1R cytotox: inactive

What do the screens show for `Oc1c(Cl)cc(Cl)cc1/C=N/NC(=S)NC1CC2C=CC1C2` (stereo not given)?
VP16 counter: 20µM; GLP1R ag: inactive; GLP-1R inv ag: inconclusive; RORgamma inh: 4.47µM; GLP1R cytotox: inactive

Results for CCN1CSC(=S)N(Cc2ccccc2)C1 ?
VP16 counter: 10µM; GLP1R ag: inactive; GLP-1R inv ag: inconclusive; RORgamma inh: 10µM; GLP1R cytotox: inconclusive

What do the screens show for `NC(=O)C1CCN(c2ncnc3c2cnn3-c2cccc(Cl)c2)CC1`?
GLP-1R inv ag: inactive; GLP1R cytotox: inactive

How did Cc1ccc(NC(=O)c2ccc3c(c2)OCCO3)cc1C do in these assays?
VP16 counter: inconclusive; GLP1R ag: inactive; GLP-1R inv ag: inconclusive; RORgamma inh: 5µM; GLP1R cytotox: inactive

What do the screens show for `CC(=O)c1cccc(NC(=S)NC(=O)c2ccc(Cl)cc2)c1`?
VP16 counter: 8.91µM; GLP1R ag: inactive; GLP-1R inv ag: inactive; RORgamma inh: 7.08µM; GLP1R cytotox: inconclusive

What do the screens show for `COC(=O)C1=C[C@@H](C(=O)OC)C2C3=C(C(=O)[C@@]2(CC(C)C)NC(=O)c2ccccc2)[C@H](C)n2c(=O)n(C)c(=O)n2[C@@H]3C1` (stereo not given in full)?
VP16 counter: inactive; RORgamma inh: inactive

Results for Oc1ccc(/C=N/Nc2ccc(C(F)(F)F)cn2)c(O)c1 ?
VP16 counter: inactive; RORgamma inh: inconclusive

What do the screens show for `CC1CN(CCCCN2C(=O)c3ccccc3C2=O)CC(C)O1` (stereo not given)?
VP16 counter: inactive; GLP1R ag: inactive; GLP-1R inv ag: inactive; RORgamma inh: inactive; GLP1R cytotox: inactive

What do the screens show for `NC(=S)NNc1c(F)c(F)c(F)c(F)c1F`?
VP16 counter: inconclusive; GLP1R ag: inactive; GLP-1R inv ag: inactive; RORgamma inh: 13µM; GLP1R cytotox: inactive

Results for COc1ccc(CCN2C(=O)c3oc4cc(C)cc(C)c4c(=O)c3C2c2ccc(F)cc2)cc1OC (stereo not given) ?
GLP-1R inv ag: inactive; GLP1R cytotox: inactive

What do the screens show for `Cc1cc(C)nc(SCC(=O)Nc2ccnc3ccccc23)n1`?
VP16 counter: 0.89µM; GLP1R ag: inactive; GLP-1R inv ag: inactive; RORgamma inh: 2.2µM; GLP1R cytotox: inactive

What do the screens show for `CCCCCCCCN1C(=O)[C@H](CC(=O)NCc2cccs2)C[C@@]2(C(=O)OCC)CCCC=C12`?
GLP1R ag: inactive; GLP-1R inv ag: 10µM; GLP1R cytotox: inactive

Results for COc1cccc(C(=O)Nc2cccc(-c3nnc(-c4ccccc4)o3)c2)c1 ?
GLP1R ag: inactive; GLP-1R inv ag: inactive; GLP1R cytotox: inactive

What do the screens show for `CCCCNC(=S)NNC(=O)c1ccoc1C`?
VP16 counter: inactive; GLP1R ag: inactive; GLP-1R inv ag: inactive; RORgamma inh: 8.9µM; GLP1R cytotox: inactive

Results for Cc1occc1C(=O)NNC(=S)Nc1ccccc1 ?
VP16 counter: inactive; GLP1R ag: inactive; GLP-1R inv ag: inactive; RORgamma inh: 14µM; GLP1R cytotox: inactive

What do the screens show for `Cc1cccc(C(=O)n2nc(C)c(S(=O)(=O)N3CCOCC3)c2C)c1`?
GLP1R ag: inactive; GLP-1R inv ag: inactive; GLP1R cytotox: inactive

What do the screens show for `Fc1ccccc1/C=C1\CCCC2=C1NC(=S)NC2c1ccccc1F` (stereo not given)?
VP16 counter: 11µM; GLP1R ag: inactive; GLP-1R inv ag: inconclusive; RORgamma inh: 2.5µM; GLP1R cytotox: inactive

How did C/C(=N\Nc1nc2ccccc2[nH]1)c1ccc(N2CCOCC2)cc1 do in these assays?
VP16 counter: inconclusive; GLP1R ag: inactive; GLP-1R inv ag: inconclusive; RORgamma inh: 3.2µM; GLP1R cytotox: inconclusive

What do the screens show for `Cc1ccc(C)c(N2CCN(CCCNC(=O)c3ccc4nc(CCc5ccccc5)oc4c3)CC2)c1`?
GLP-1R inv ag: inactive; GLP1R cytotox: inactive

How did Cc1ccc2oc(C(Cl)(Cl)Cl)cc(=O)c2c1 do in these assays?
VP16 counter: inconclusive; GLP1R ag: inactive; GLP-1R inv ag: inactive; RORgamma inh: 5.01µM; GLP1R cytotox: inconclusive

What do the screens show for `CCS(=O)(=O)N1CC(=O)N(c2cccc(C)c2C)C(C)(C(=O)NC2CCCCC2)C1` (stereo not given)?
GLP-1R inv ag: inactive; GLP1R cytotox: inactive

Results for COc1ccc2c(c1)C(=O)N1[C@H]3c4cc(OC)ccc4OC[C@@H]3[C@H](c3ccccc3)[C@]1(C)C(=O)N2 ?
GLP1R ag: inactive; GLP-1R inv ag: inconclusive; GLP1R cytotox: inactive
